# Test results published in PubChem BioAssay (NCI).
# Compounds without any hit were thinned out: in the full panel of roughly 83,000, 20% have a hit.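 96-well plates, one dose, 48 hours. Percent growth reported; active if below 10.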 Unmarked numbers belong to inactive results. Activity calls are given as the source filed them.
# Assays:
# Assay in all cases: NCI-60 one-dose screen, 48 h (100 = growth as untreated, 0 = no growth, -100 = all killed)
# Conditions in all cases: 10 µM unless noted
# [1] = system: T-47D breast
# [2] = system: BT-549 breast
# [3] = system: MDA-MB-435 melanoma
# [4] = system: SW-620 colon
# [5] = system: MCF7 breast
# [6] = system: HCT-116 colon
# [7] = system: HCC-2998 colon
# [8] = system: KM12 colon
SMILES,growth [1],growth [2],growth [3],growth [4],growth [5],growth [6],growth [7],growth [8]
Cc1cc(CC(=O)NCCO)n(CCO)c(=O)c1,84.1%,111%,107%,98%,102%,97.5%,103%,107%
Nc1ccn(C2CC(N)C(CO)O2)c(=O)n1 (stereo unspecified),81.1%,71.8%,83.6%,88.8%,66.5%,63.6%,74.8%,97.4%
Cc1ccc(S(=O)(=O)Oc2ccc3sc4c(CO)ccc(NCCN(C)C)c4c(=O)c3c2)cc1,-51.8% [100 µM] (active),-91.2% [100 µM] (active),-98% [100 µM] (active),-88% [100 µM] (active),-76.1% [100 µM] (active),-75.9% [100 µM] (active),-88.2% [100 µM] (active),-68.6% [100 µM] (active)
O=C(O)c1ccc(OCc2ccccc2)cc1,83.7%,104%,108%,107%,96.5%,93%,101%,111%
CC1(C)C2CCC1(C)C1(C2)OCCS1 (stereo unspecified),93.9%,88.3%,99.6%,100%,88.9%,110%,101%,102%
COc1ccc(C(=O)/C(=N/Nc2ccccc2)c2ccc(OC)cc2)cc1,87%,103%,94.1%,93.5%,95.2%,78.5%,95.2%,90%
O=c1cc(Cl)nc2ccccn12,103%,107%,108%,105%,91.4%,99.6%,102%,96.6%
Clc1ncnc2nc[nH]c12,90.7%,101%,106%,103%,94.9%,102%,89.6%,105%
NNC(=O)N/N=C1\C(=O)N(c2nccs2)C(=O)C(=O)C1c1nc2ccccc2s1 (stereo unspecified),77.1%,99.1%,109%,96.1%,98.5%,88.7%,93.2%,100%
COc1cc(CC#N)c([N+](=O)[O-])cc1OC,105%,105%,111%,119%,102%,93.5%,108%,104%
C=CCNC(=S)N/C=C(/C(=O)c1ccccc1)c1ccccc1,99.4%,98.2%,98.6%,98.9%,97.6%,115%,105%,104%
C/C(O)=C(/C=N/C(=S)Nc1ccccc1)C(=O)Nc1ccccc1C,79.6%,107%,111%,106%,94.9%,109%,109%,100%
C=CCC(O)C=C (stereo unspecified),95.6%,104%,111%,104%,98.2%,105%,113%,102%
Cc1ccc(C)c2c1CCC2=O,103%,97.6%,93.3%,93.5%,94.7%,93.1%,96.7%,100%
C=CC(C)C(C)(C)O (stereo unspecified),89.2%,97.3%,102%,101%,101%,93.9%,106%,101%
CCC(C)C1CCC(O)CC1 (stereo unspecified),104%,98.5%,103%,107%,100%,101%,107%,105%
CC(=O)Nc1ccc(/C=C2\SC(=S)N(/C=C(\C(C)=O)C(N)=O)C2=O)cc1,87.5%,92.3%,89.6%,96.9%,96.4%,92.2%,94.4%,101%
